Data on six sequences can be found in the OligoGym collection.

Some targets named below: TNP2; TNK1; TNKS; TRAPPC2.
What all share (assay): pooled miR-30 sensor sort-seq; sequence = guide strand
Holding throughout (conditions): shRNA
Also: reference of the scale not given here.

On to TACACCTGCTGGATCCTCTTGG, for which, in the assay with TNP2, the sensor-assay potency score (higher = more potent) amounted to 0.0749. The sequence TAGACTTAGGCCCAGAACGTAG displayed a sensor-assay potency score (higher = more potent) with TNK1 of -0.86. As for TTAGCTAAGTCTGCTTCTCTGG, the sensor-assay potency score (higher = more potent) with TNKS was -0.647. The sequence TTTGGTGGTGGACTAGTGTTGG had a sensor-assay potency score (higher = more potent) in the assay with TNP2 of -0.0566. For TTGATCGAATAGGAGAATTGGG, the sensor-assay potency score (higher = more potent) with TRAPPC2 is -0.578. In the case of TTATTCCATCTTCTTGTCTTAT, in the assay with TRAPPC2, the sensor-assay potency score (higher = more potent) was -1.23.
